High-throughput results (PubChem BioAssay)
Hits are enriched below; roughly 4% of the tested compounds scored in any of these assays.
Gli-Sufu antag: Gli-Sufu pathway antagonists, primary screen, luciferase luminescence, Sufu-KO-LIGHT cells, uHTS. Sufu-KO-LIGHT fibroblasts, Gli luciferase reporter luminescence. inhibition, % at 5 µM. 0.74% of 340,000 active. AID 588413, 2011;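 active = inhibition above about 55%, limit read from the data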;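 note: 0% = DMSO-treated cells and 100% = wells with medium but no cells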
Beta apoptosis: inhibitors of cytokine-induced beta cell apoptosis, primary screen, luminescence; INS-1E cytokine-induced death, ATP luminescence, 48 h; percent of positive-control rescue, neutral wells zero; protection from apoptosis, % (concentration not given with the values); 0.8% of 300,000 active; AID 435005, 2010;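 active = Every replicate reaches about 75%, or at least half do and their mean reaches it too, limit read from the data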;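 note: 0% = cytokine-treated negative control wells and 100% = positive control rescue; higher means more ATP so stronger rescue from cytokine killing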
Mdm2 MdmX PPI: inhibitors of human Mdm2-MdmX association, primary screen, cell-based, luminescence, split luciferase, SaOS-2, uHTS; 3% of 330,000 active; inhibition, % at 8 µM; SaOS-2 split-luciferase Mdm2/MdmX complementation; AID 485346, 2010; Protein Mdm4 (Homo sapiens) + E3 ubiquitin-protein ligase Mdm2 (Homo sapiens), …;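 active = inhibition of at least 50% at 8 µM in the primary screen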
Target sequence (O15151 whole entry, looked up): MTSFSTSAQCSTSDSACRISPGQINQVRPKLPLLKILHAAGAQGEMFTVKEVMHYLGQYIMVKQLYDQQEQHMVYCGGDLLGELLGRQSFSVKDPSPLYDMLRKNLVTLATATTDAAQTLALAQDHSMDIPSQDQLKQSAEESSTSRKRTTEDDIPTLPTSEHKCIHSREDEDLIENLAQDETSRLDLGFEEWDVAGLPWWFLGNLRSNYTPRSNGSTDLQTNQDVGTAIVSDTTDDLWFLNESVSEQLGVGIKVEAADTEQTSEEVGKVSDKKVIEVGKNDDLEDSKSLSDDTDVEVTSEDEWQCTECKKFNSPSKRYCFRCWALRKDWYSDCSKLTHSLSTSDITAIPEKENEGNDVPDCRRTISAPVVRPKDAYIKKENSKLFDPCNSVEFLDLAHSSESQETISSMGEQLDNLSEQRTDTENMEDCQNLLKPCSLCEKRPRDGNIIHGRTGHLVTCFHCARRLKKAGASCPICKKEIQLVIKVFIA
Target sequence (Q00987 whole entry, looked up): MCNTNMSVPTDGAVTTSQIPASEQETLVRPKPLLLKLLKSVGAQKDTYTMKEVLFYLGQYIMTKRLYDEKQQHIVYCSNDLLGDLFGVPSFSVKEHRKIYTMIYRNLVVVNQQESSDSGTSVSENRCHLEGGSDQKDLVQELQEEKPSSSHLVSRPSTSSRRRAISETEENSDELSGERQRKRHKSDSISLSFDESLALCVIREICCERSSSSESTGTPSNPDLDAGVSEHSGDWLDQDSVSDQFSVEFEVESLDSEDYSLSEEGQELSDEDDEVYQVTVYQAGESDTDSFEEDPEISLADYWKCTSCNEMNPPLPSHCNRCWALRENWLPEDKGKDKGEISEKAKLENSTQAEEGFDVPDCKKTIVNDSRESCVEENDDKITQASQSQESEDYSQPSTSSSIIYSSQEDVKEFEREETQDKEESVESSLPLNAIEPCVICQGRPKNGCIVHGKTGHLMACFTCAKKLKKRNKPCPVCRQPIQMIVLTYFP
697 NFkB inh: inhibitors of PMA/ionomycin-induced NF-kB reporter, 697 cells, primary screen, B-cell NF-kB inhibitor project, cell-based, luminescence, uHTS; AID 435022, 2010; 697 B-cell NF-kB luciferase reporter, 16 h; 0.33% of 330,000 active; inhibition, % at 4 µM; in the data active = inhibition above about 35%
Jurkat NFkB inh: inhibitors of induced NF-kB luciferase reporter, primary screen, TCR NF-kB activation inhibitor project, cell-based, luminescence, uHTS; 0.53% of 330,000 active; AID 435003, 2010; inhibition, % at 4 µM; Jurkat, PMA/ionomycin-induced NF-kB luciferase reporter; in the data active = inhibition above about 50%
Jurkat NFkB conf: PMA/ionomycin-induced NF-kB reporter inhibitors, Jurkat retest, confirmation, T-cell NF-kB inhibitor project, cell-based, luminescence, single concentration | shares compounds with Jurkat NFkB inh | Jurkat NF-kB luciferase, 16 h | inhibition, % at 4 µM | 27% of 2,700 active | AID 435020, 2010;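 active = inhibition reaching about 45% at 4 µM in either replicate, limit read from the data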;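 note: plate controls were PMA/ionomycin stimulated DMSO wells for no effect and unstimulated DMSO wells for full effect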
697 NFkB conf: PMA/ionomycin-induced NF-kB reporter inhibitors, 697 retest, confirmation, B-cell NF-kB inhibitor project, cell-based, luminescence, single concentration. AID 449746, 2010. 35% of 2,000 active. inhibition, % at 4 µM. shares compounds with 697 NFkB inh. 697 B-cell NF-kB luciferase, 16 h; in the data active = inhibition mostly above about 28%, no sharp cut-off; inactive = mostly below about 22%
Mdm2 MdmX conf: Mdm2-MdmX complex disruptors, retested hits, confirmation, luminescence, single concentration; AID 489028, 2010; shares compounds with Mdm2 MdmX PPI; Mdm2-MdmX binding, luminescent assay; inhibition, % at 8 µM; 55% of 10,000 active; in the data active = inhibition above about 40%
FLuc counter: full-length luciferase signal inhibition, confirmation, counter-screen for Mdm2/MdmX interaction inhibitor project, cell-based, single concentration, SaOS-2; shares compounds with Mdm2 MdmX PPI; AID 504607, 2011; inhibition, % at 8 µM; 77% of 6,200 active; SaOS-2 full-length luciferase counterscreen, luminescence;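 active = mean inhibition at 8 µM reaching about 37%, which flags the compound as non-specific, limit read from the data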;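 note: p53-null SaOS-2 cells with luciferase driven by a doxycycline-inducible promoter; compound on cells about two nights before reading with doxycycline added after day one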
Gli antag conf: Gli-SUFU pathway antagonists, confirmation, single concentration, luciferase luminescence, Sufu-KO-LIGHT cells; shares compounds with Gli-Sufu antag; Gli luciferase reporter; inhibition, % at 5 µM; 40% of 2,500 active; AID 602428, 2012;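 active = mean inhibition at 5 µM reaching about 45%, limit read from the data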;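 note: plate controls were DMSO-treated cells for no effect and wells lacking cells for full effect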
SufuKO cytotox: cytotoxicity in Sufu-KO-LIGHT cells, confirmation, cytotoxicity control for Gli-SUFU antagonist project, cell-based, ATP luminescence, single concentration; AID 651994, 2013; shares compounds with Gli-Sufu antag; cytotoxicity, % at 5 µM; 32% of 2,500 active;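 active = mean cytotoxicity at 5 µM above about 25%, limit read from the data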;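 note: cells exposed to compound overnight for roughly 16 to 18 hours; plate controls were DMSO wells with cells for no effect and medium without cells for full effect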
Wnt3a cs: Wnt3a reporter signal inhibition, confirmation, counter-screen for Gli-SUFU antagonist project, Wnt-LIGHT cells, luminescence, single concentration | shares compounds with Gli-Sufu antag | Wnt3a-driven luciferase reporter | inhibition, % at 6.25 µM | 20% of 2,500 active | AID 651995, 2013;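 active = mean inhibition above about 25%, limit read from the data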
* hit, by the source's call; nt = no result given.

SMILES | Gli-Sufu antag | Beta apoptosis | Mdm2 MdmX PPI | 697 NFkB inh | Jurkat NFkB inh | Jurkat NFkB conf | Mdm2 MdmX conf | FLuc counter | Gli antag conf | SufuKO cytotox | Wnt3a cs | others
COc1ccc(/C=C/C(=O)c2cc(F)ccc2OC(=O)c2ccccc2)cc1OC | 50 | 3 | 68* | -221 | 58* | 61* | 58* | 98* | 60* | 49* | 16
CC(C)(C)C(=O)Nc1ccc(N=Nc2ccccc2)cc1 | 64* | -17 | 71* | -261 | -219 | 16 | 73* | 136* | 54* | 60* | 82* | 697 NFkB conf=-204
CCN1C(=O)[C@@H]2[C@@H](c3ccc(-c4cccc(Cl)c4)c(OC)c3)N3CCCC[C@@]3(C(=O)OC)[C@@H]2C1=O | -7 | 11 | 21 | 5 | 10 | nt | nt | nt | nt | nt | nt
COC(=O)c1cc(Cl)cc(Cl)c1OS(=O)(=O)N(C)C | -1 | -32 | 12 | 5 | -1 | nt | nt | nt | nt | nt | nt
O=S(=O)(Nc1ccc(F)cc1Cl)c1ccc(-c2cnc(C3CC3)o2)cc1 | 54 | nt | 56* | -26 | 52* | 52* | 61* | 66* | 25 | 50* | -34
CCOCCOC(=O)c1[nH]c2c(c1C)C(=O)CC(c1ccccc1)C2 (configuration not stated) | 52 | 42 | 50* | -53 | 60* | 51* | 56* | 96* | 53* | 60* | -40
CC(=O)NC(c1ccc(C(C)C)cc1)c1ccc2cccnc2c1O (configuration not stated) | 90* | 90* | 81* | -32 | 51* | 74* | 83* | 20 | 83* | 50* | 73*
COc1ccccc1N1CCN(C(=O)C(C)CS(=O)(=O)c2ccc3c(c2)NC(=O)CS3)CC1 (configuration not stated) | 2 | 1 | 10 | -11 | -1 | nt | nt | nt | nt | nt | nt
CCOc1ccccc1C1CC(=O)Nc2cc3c(cc21)OCCO3 (configuration not stated) | 46 | 19 | 70* | -5 | 70* | 57* | 58* | 123* | nt | nt | nt
c1ccc2nc(-c3ccc(N4CCOCC4)cc3)ccc2c1 | -24 | 4 | 25 | -348 | -67 | nt | nt | nt | nt | nt | nt | 697 NFkB conf=-291
Cc1ccc(C)c(NC(=O)CS(=O)(=O)c2cccc3nsnc23)c1 | 29 | -8 | -14 | 12 | -6 | nt | nt | nt | nt | nt | nt
O=S(=O)(NCC1CCCO1)c1ccc(-c2ccc(S(=O)(=O)NCC3CCCO3)cc2)cc1 (configuration not stated) | 74* | 96* | 4 | 48* | 70* | 69* | nt | nt | 67* | 31* | 35* | 697 NFkB conf=83*
CC(C)(C)c1ccc(NC(=O)c2ccccc2)c([N+](=O)[O-])c1 | -100 | 3 | -112 | -192 | -163 | -97 | nt | nt | nt | nt | nt
Cc1ccc(S(=O)(=O)NCc2ccncc2)cc1C | 74* | 90* | 15 | 22 | 52* | 55* | nt | nt | 73* | 26* | 36*
O=S(=O)(c1ccc2c(c1)OCCO2)N1CCN(c2ncnc3sccc23)CC1 | 64* | 81* | 24 | 4 | 52* | 54* | nt | nt | 61* | 48* | 22
O=C(c1ccc(Cl)cc1)c1cc([N+](=O)[O-])ccc1N1CCOCC1 | 53 | 32 | 65* | 8 | 70* | 41 | 52* | 81* | 51* | 47* | -41
Cc1ccc(NC(=O)c2ncn(CCCN(CCCn3cnc(C(=O)Nc4ccc(C)c(C)c4)n3)Cc3ccc4[nH]ccc4c3)n2)cc1C | 7 | nt | nt | nt | nt | nt | nt | nt | nt | nt | nt
N/C(=N\OC(=O)Cc1ccccc1)c1cccnc1 | -8 | -7 | 5 | -6 | -17 | nt | nt | nt | nt | nt | nt
COc1ccc(NS(=O)(=O)c2ccc(-c3cnc(C4CC4)o3)cc2)cc1OC | 72* | 93* | 57* | 17 | 57* | 68* | 56* | 47* | 71* | 59* | 29*
Cc1ccc(CN2CCN(Cc3ccc4cccc(F)c4n3)CC2CCO)cc1 (configuration not stated) | 16 | nt | 6 | -36 | 3 | nt | nt | nt | nt | nt | nt
CCOc1ccccc1NS(=O)(=O)c1ccc(-c2cnc(C3CC3)o2)cc1 | 55* | 45 | 73* | -81 | 55* | 58* | 56* | 117* | 59* | 56* | -12
Cc1ccc(-n2c(SCC(=O)Nc3nccs3)nc3c(c2=O)SCC3)cc1 | 3 | 0 | 4 | 1 | 7 | nt | nt | nt | nt | nt | nt
COC(=O)c1ccc(NC(=S)Nc2ccccn2)cc1 | -8 | -4 | -135 | -133 | -164 | -69 | nt | nt | nt | nt | nt
Cc1cc(C(C)(C)C)cc(C)c1C[n+]1ccc2ccccc2c1 | 79* | 111* | 51* | 19 | 77* | 51* | 19 | nt | 88* | 23 | 46*
COc1ccc(CN(C)c2ccc(S(=O)(=O)N3CCN(C)CC3)cc2[N+](=O)[O-])cc1OC | 74* | 102* | 9 | 87* | 68* | 75* | nt | nt | 74* | 35* | 45* | 697 NFkB conf=97*
COc1cccc(C(=O)Nc2ccc3c(C)cc(=O)oc3c2)c1 | -87 | 4 | -176 | -132 | -178 | -111 | nt | nt | nt | nt | nt
